Read-out in assay [1]: Pyruvate Dehydrogenase Kinase 4 (PDK4), PDK4 (gene 5166)
The experiment in a line: LTEA_HepaRG_PDK4: Life Technologies and Expression Analysis (LTEA) Assay for Pyruvate Dehydrogenase Kinase 4 (PDK4) using HepaRG (AID 2283525). The following applies: mRNA level, 48 h; actives raise or lower the signal. Summed up: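 In this multiplexed human HepaRG expression assay, cells are treated 48 h with test chemicals across an eight-point range starting at 100 uM. PDK4 mRNA changes, normalized to ACTB/GAPDH/POLR2A, are fitted in both directions relative to vehicle.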

Read-out in assay [2]: NAD(P)H dehydrogenase [quinone] 1 (NQO1), NQO1 (gene 1728)
The experiment in a line: LTEA_HepaRG_NQO1: Life Technologies and Expression Analysis (LTEA) Assay for NAD(P)H dehydrogenase [quinone] 1 (NQO1) using HepaRG (AID 2283526). The following applies: mRNA level, 48 h; actives raise or lower the signal. Summed up: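 Human HepaRG hepatic cells received chemicals for 48 h in serum-free induction medium with 0.5% DMSO, up to 100 uM. Expression was assessed by TaqMan qRT-PCR against housekeeping controls and fitted bidirectionally against DMSO.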

Read-out in assay [3]: Nuclear factor erythroid 2-related factor 2 (Homo sapiens) (UniProt Q16236)
The experiment in a line: LTEA_HepaRG_NFE2L2: Life Technologies and Expression Analysis (LTEA) Assay for Nuclear factor erythroid 2-related factor 2 (NFE2L2) Transcription Factor using HepaRG (AID 2283527).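 Also: TaqMan qRT-PCR transcript level normalised to ACTB GAPDH and POLR2A housekeeping genes.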 The following applies: mRNA level, 48 h; actives raise or lower the signal. Summed up: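 Transcript level of NFE2L2 is the read-out, measured by microfluidic TaqMan qRT-PCR and normalized to three housekeeping genes. Human HepaRG cultures received test chemical for 48 h at up to 100 uM in half-log steps. Gain or loss of signal is fitted relative to 0.5% DMSO.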

Read-out in assay [4]: succinate dehydrogenase complex iron sulfur subunit B (SDHB), SDHB (gene 6390)
The experiment in a line: LTEA_HepaRG_SDHB: Life Technologies and Expression Analysis (LTEA) Assay for succinate dehydrogenase complex iron sulfur subunit B (SDHB) using HepaRG (AID 2283528). The note with it: mRNA level, 48 h; actives raise or lower the signal. Summed up: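 HepaRG cells (~100,000/well, plated 48 h) exposed in duplicate for 48 h in serum-free induction medium to 8-point half-log series from 100 uM in 0.5% DMSO; mRNA by qRT-PCR normalised to ACTB, GAPDH, POLR2A; bidirectional fit versus DMSO.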

Read-out in assay [5]: Signal transducer and activator of transcription 3 (Homo sapiens) (UniProt P40763)
The experiment in a line: LTEA_HepaRG_STAT3: Life Technologies and Expression Analysis (LTEA) Assay for Signal transducer and activator of transcription (STAT3) using HepaRG (AID 2283529). The following applies: mRNA level, 48 h; actives raise or lower the signal. The procedure, abridged: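 Read-out is STAT3 mRNA level by qRT-PCR, normalized to three housekeeping genes, in human HepaRG liver cells treated for 48 h. Concentrations ran from 100 uM downward in half-log steps; curves were fitted for gain or loss relative to 0.5% DMSO.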

Read-out in assay [6]: sulfotransferase 2A1 (SULT2A1), SULT2A1 (gene 6822)
The experiment in a line: LTEA_HepaRG_SULT2A1: Life Technologies and Expression Analysis (LTEA) Assay for sulfotransferase 2A1 (SULT2A1) using HepaRG (AID 2283531). The note with it: mRNA level, 48 h; actives raise or lower the signal. Summed up:
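HepaRG human liver cells, 48 h exposure in serum-free induction medium to 8 half-log concentrations topping at 100 µM (0.5% DMSO), duplicate wells. SULT2A1 mRNA measured by TaqMan qRT-PCR, normalized to ACTB/GAPDH/POLR2A; bidirectional fit against DMSO.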

Read-out in assay [7]: Transforming Growth Factor (TGFA), TGFA (gene 7039)
The experiment in a line: LTEA_HepaRG_TGFA: Life Technologies and Expression Analysis (LTEA) Assay for Transforming Growth Factor (TGFA) using HepaRG (AID 2283532). The note with it: mRNA level, 48 h; actives raise or lower the signal. Summed up: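 HepaRG (human liver line), 48 h exposure, 8 conc. half-log down from 100 uM, 0.5% DMSO vehicle, duplicates; serum-free induction medium. TGFA mRNA by TaqMan qRT-PCR, ACTB/GAPDH/POLR2A normalization; gain/loss fit vs DMSO.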

Read-out in assay [8]: Transforming Growth Factor (TGFB1), TGFB1 (gene 7040)
The experiment in a line: LTEA_HepaRG_TGFB1: Life Technologies and Expression Analysis (LTEA) Assay for Transforming Growth Factor (TGFB1) Transporter using HepaRG (AID 2283533). The following applies: mRNA level, 48 h; actives raise or lower the signal. The procedure, abridged:
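Differentiated HepaRG cells exposed 48 hr in serum-free induction medium to eight half-log concentrations up to 100 uM (0.5% DMSO), duplicate; TGFB1 mRNA by TaqMan qRT-PCR normalised to ACTB, GAPDH, POLR2A; bidirectional fit against DMSO.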

Read-out in assay [9]: TIMP1, TIMP1 (gene 7076)
The experiment in a line: LTEA_HepaRG_TIMP1: Life Technologies and Expression Analysis (LTEA) Assay for TIMP1 using HepaRG (AID 2283534). The note with it: mRNA level, 48 h; actives raise or lower the signal. The procedure, abridged: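 Differentiated HepaRG cells exposed 48 h in serum-free induction medium, duplicates, eight half-log concentrations from 100 uM in 0.5% DMSO. TIMP1 mRNA by qRT-PCR normalized to ACTB, GAPDH, POLR2A; bidirectional fitting against DMSO.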

Read-out in assay [10]: Tumor necrosis factor receptor 1 (TNFRSF1A), TNFRSF1A (gene 7132)
The experiment in a line: LTEA_HepaRG_TNFRSF1A: Life Technologies and Expression Analysis (LTEA) Assay for Tumor necrosis factor receptor 1 (TNFRSF1A) using HepaRG (AID 2283535). The note with it: mRNA level, 48 h; actives raise or lower the signal. The procedure, abridged: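 Differentiated HepaRG cells in serum-free induction medium, exposed 48 h in duplicate to 8 half-log concentrations up to 100 uM in 0.5% DMSO. TNFRSF1A mRNA by Fluidigm TaqMan qRT-PCR, normalized to ACTB, GAPDH, POLR2A; bidirectional fit.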

Read-out in assay [11]: Thyroid Hormone Responsive (THRSP), THRSP (gene 7069)
The experiment in a line: LTEA_HepaRG_THRSP: Life Technologies and Expression Analysis (LTEA) Assay for Thyroid Hormone Responsive (THRSP) using HepaRG (AID 2283536). The note with it: mRNA level, 48 h; actives raise or lower the signal. Summed up:
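mRNA induction or loss relative to 0.5% DMSO vehicle was fitted bidirectionally across an eight-point curve whose highest exposure was 100 uM. Human HepaRG liver cells received chemicals in duplicate over 48 h before RNA extraction.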

Read-out in assay [12]: Cellular tumor antigen p53 (Homo sapiens) (UniProt P04637)
The experiment in a line: LTEA_HepaRG_TP53: Life Technologies and Expression Analysis (LTEA) Assay for Tumor Protein P53 (TP53) using HepaRG (AID 2283537). The note with it: mRNA level, 48 h; actives raise or lower the signal. Summed up:
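Differentiated HepaRG cells in serum-free induction medium exposed 48 h in duplicate to 8 half-log concentrations, top 100 uM, 0.5% DMSO. TP53 mRNA by TaqMan qRT-PCR (Fluidigm), normalized to ACTB, GAPDH, POLR2A; fitted bidirectionally versus DMSO.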

Read-out in assay [13]: UDP glucuronosyltransferase (UGT1A1), UGT1A1 (gene 54658)
The experiment in a line: LTEA_HepaRG_UGT1A1: Life Technologies and Expression Analysis (LTEA) Assay for UDP glucuronosyltransferase (UGT1A1) using HepaRG (AID 2283538). The following applies: mRNA level, 48 h; actives raise or lower the signal. Summed up:
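Human liver HepaRG cultures receive test chemical for 48 h, up to 100 uM in 0.5% DMSO, with phenobarbital induction controls. UGT1A1 mRNA is measured by qRT-PCR and normalized to ACTB, GAPDH and POLR2A.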

Read-out in assay [14]: UDP glucuronosyltransferase (UGT1A6), UGT1A6 (gene 54578)
The experiment in a line: LTEA_HepaRG_UGT1A6: Life Technologies and Expression Analysis (LTEA) Assay for UDP glucuronosyltransferase (UGT1A6) using HepaRG (AID 2283539). The following applies: mRNA level, 48 h; actives raise or lower the signal. Summed up: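 Differentiated HepaRG cells, ~100,000/well, were exposed for 48 h in serum-free induction medium with 0.5% DMSO to 8-point half-log series topping at 100 uM, in duplicate. mRNA measured by Fluidigm TaqMan qRT-PCR, normalized to ACTB, GAPDH and POLR2A.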

Read-out in assay [15]: X-box binding protein 1 (XBP1), XBP1 (gene 7494)
The experiment in a line: LTEA_HepaRG_XBP1: Life Technologies and Expression Analysis (LTEA) Assay for X-box binding protein 1 (XBP1) using HepaRG (AID 2283540). The following applies: mRNA level, 48 h; actives raise or lower the signal. Summed up: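 Differentiated human HepaRG cells in serum-free induction medium exposed 48 h in duplicate to eight half-log concentrations up to 100 uM in 0.5% DMSO. XBP1 mRNA measured by Fluidigm TaqMan qRT-PCR, normalized to ACTB, GAPDH, POLR2A; bidirectional fitting against DMSO.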

A short description of assay [16]: LTEA_HepaRG_LDH_cytotoxicity: Cytotoxicity Assessment in the Life Technologies and Expression Analysis (LTEA) Assay (AID 2283563; active = hit-call score of the fitted dose curve at least 0.9, where 1 is the maximum). The procedure, abridged:
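Differentiated HepaRG cells in serum-free induction medium, exposed 48 h in duplicate to 8 half-log concentrations up to 100 uM in 0.5% DMSO. Cytotoxicity from LDH measured in spent medium, fit relative to DMSO.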

Assay [17] is described as follows: TOX21_p53_BLA_p2_viability: Viability Assessment in the Tox21 HCT-116 p53 Agonism Beta-lactamase Assay, Phase 2 (AID 2283591; active = hit-call score of the fitted dose curve at least 0.9, where 1 is the maximum;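 also: compound exposure lasted 16 h at 37 °C; actives lower the ATP signal meaning cytotoxicity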). The procedure, abridged: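 Cytotoxicity readout: CellTiter-Glo ATP luminescence, 30 min at room temperature, after the beta-lactamase read. Cells were HCT116 exposed 16 h at 37C to compounds pin-transferred at 217-fold dilution from DMSO stocks.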

Read-out in assay [18]: solute carrier (SLCO1B1), SLCO1B1 (gene 10599)
The experiment in a line: LTEA_HepaRG_SLCO1B1: Life Technologies and Expression Analysis (LTEA) Assay for solute carrier (SLCO1B1) using HepaRG (AID 2283530). The note with it: mRNA level, 48 h; actives raise or lower the signal. The procedure, abridged:
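Differentiated human HepaRG cells were exposed for 48 h in serum-free induction medium to eight half-log concentrations, top 100 uM, in 0.5% DMSO. SLCO1B1 mRNA was measured by qRT-PCR, normalized to ACTB, GAPDH and POLR2A, and fitted bidirectionally against DMSO.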

Assay [19] in a line: ATG_XTT_Cytotoxicity: Cytotoxicity Assessment in the Attagene TRANS-FACTORIAL HepG2 Assay (AID 2283584; active = hit-call score of the fitted dose curve at least 0.9, where 1 is the maximum). The procedure, abridged:
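HepG2 cells transiently transfected with GAL4-UAS multiple reporter units, dosed 24 h; cytotoxicity read by XTT as loss of signal versus DMSO baseline.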

The structures appear in SMILES notation. Records with an inconclusive call do not appear. The source made the active and inactive calls. The calls were made as follows, unless noted: active = hit-call score of the fitted dose curve at least 0.9, where 1 is the maximum; inactive = score below 0.9.

By AC50 is commonly meant the midpoint of the concentration-response curve, whichever way the signal moves.

Chain of Nuclear factor erythroid 2-related factor 2 (Homo sapiens) (Q16236 whole entry, looked up): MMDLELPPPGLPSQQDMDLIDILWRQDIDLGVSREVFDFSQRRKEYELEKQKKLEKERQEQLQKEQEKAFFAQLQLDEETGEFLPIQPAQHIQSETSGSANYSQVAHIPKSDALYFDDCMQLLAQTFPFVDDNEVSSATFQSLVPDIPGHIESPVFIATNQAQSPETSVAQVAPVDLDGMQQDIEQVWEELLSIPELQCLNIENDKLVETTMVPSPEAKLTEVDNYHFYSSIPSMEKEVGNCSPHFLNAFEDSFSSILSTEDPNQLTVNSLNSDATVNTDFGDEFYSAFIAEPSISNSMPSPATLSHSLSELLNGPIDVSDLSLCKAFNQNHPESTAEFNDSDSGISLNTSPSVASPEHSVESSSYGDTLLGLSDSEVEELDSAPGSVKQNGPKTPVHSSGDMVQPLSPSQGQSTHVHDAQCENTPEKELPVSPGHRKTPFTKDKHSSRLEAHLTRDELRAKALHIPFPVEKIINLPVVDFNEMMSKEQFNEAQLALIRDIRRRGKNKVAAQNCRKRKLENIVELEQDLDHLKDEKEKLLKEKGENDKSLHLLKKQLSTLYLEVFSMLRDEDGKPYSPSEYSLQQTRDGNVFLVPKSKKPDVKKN
Chain of Signal transducer and activator of transcription 3 (Homo sapiens) (P40763 whole entry, looked up): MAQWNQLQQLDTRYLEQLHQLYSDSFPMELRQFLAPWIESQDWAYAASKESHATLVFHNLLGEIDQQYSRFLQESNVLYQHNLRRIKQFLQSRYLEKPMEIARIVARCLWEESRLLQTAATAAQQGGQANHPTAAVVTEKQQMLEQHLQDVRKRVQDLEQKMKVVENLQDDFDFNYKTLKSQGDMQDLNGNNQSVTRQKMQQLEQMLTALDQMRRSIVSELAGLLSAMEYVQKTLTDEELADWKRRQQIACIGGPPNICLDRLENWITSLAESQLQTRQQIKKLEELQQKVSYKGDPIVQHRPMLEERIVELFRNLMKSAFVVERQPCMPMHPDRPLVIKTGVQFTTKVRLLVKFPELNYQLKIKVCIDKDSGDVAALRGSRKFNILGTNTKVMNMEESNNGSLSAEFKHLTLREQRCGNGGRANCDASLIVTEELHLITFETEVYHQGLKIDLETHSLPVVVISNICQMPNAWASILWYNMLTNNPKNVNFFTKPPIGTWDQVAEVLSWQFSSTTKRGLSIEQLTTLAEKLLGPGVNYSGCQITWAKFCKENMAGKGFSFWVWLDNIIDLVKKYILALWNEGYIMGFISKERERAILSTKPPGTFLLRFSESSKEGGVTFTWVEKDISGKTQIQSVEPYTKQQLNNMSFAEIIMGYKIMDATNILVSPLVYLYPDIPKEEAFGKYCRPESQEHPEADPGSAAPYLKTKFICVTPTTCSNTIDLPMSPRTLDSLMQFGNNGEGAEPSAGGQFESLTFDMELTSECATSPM
Chain of Cellular tumor antigen p53 (Homo sapiens) (P04637 whole entry, looked up): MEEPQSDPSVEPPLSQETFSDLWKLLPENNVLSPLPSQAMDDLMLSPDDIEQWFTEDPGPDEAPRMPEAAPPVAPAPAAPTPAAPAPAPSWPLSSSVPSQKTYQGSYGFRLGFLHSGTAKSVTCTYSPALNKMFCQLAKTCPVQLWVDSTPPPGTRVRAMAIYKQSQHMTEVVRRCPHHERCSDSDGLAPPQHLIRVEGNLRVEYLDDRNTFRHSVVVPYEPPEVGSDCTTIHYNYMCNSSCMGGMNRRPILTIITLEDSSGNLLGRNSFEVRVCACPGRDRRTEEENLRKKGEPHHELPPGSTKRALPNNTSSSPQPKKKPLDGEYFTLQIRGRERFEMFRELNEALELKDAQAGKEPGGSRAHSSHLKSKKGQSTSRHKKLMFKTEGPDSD

`CCCCCCCCOC(=O)c1ccc(C(=O)OCCCCCCCC)c(C(=O)OCCCCCCCC)c1`: the result in [1], in assay [2], in assay [3], in assay [4], in assay [5] and in assay [6] was inactive. The compound was called inactive in assay [7], in [8], in assay [9], in [10], in assay [11] and in assay [12]. The compound was classed as inactive in assay [13], in [14], in [15], in [16] and in [17].
Turning to `C[C@]12C=CC3=C4CCC(=O)C=C4CC[C@H]3[C@@H]1CC[C@@H]2O`, the outcome in assay [1], in [2], in [3], in assay [5], in [7] and in assay [8] was inactive. Also, the outcome in [9], in assay [10], in assay [14], in assay [16] and in [19] was inactive. Also, the AC50 in assay [18] was 9.92 µM (active); in assay [6], 81.8 µM (active); in assay [11] it was 15.7 µM (active); in assay [13], 1.01 µM (active); in assay [15] it was 72.4 µM (active).
Regarding `Clc1ccc(Cl)c(Cl)c1`, the call in [1], in assay [2], in assay [3], in [5], in assay [18] and in assay [7] was inactive. Moreover, the outcome in [9], in [11], in [12], in [13], in assay [15] and in assay [16] was inactive. For the same compound, the result in assay [19] and in assay [17] was inactive. The results for the AC50 in [6], in [10] and in assay [14] were 83.5 µM (active), 50 µM (active) and 9.92 µM (active), respectively.

Source of the values: PubChem BioAssay (EPA / NIEHS).
